The structures appear in SMILES notation. Hit rate of the full screen: of about 51,000 compounds, about 600 (1.2%) were called active. Not shown: some 2% with an inconclusive outcome. Many of the other results were omitted from the sample, so actives are more common in it than they were. Unmarked numbers belong to inactive results. No stated cut-off is given here; in the data, active means potency below about 11 µM; inconclusive means mostly about 12 µM to 25 µM; inactive means weaker than that;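 the screen sought inhibitors and activators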. Bounds are passed on as bounds.

The values below come from PubChem BioAssay AID361 (National Center for Advancing Translational Sciences (NCATS), 2006).
Potency means the concentration at half of the fitted maximal effect.

The experiment relates to pyruvate kinase (Bacillus stearothermophilus). Kind of experiment: Pyruvate Kinase. The following applies: purified pyruvate kinase, luminescence ATP production; ribose 5-phosphate activator present at AC10. As to the method:
Pyruvate kinase (partially purified from Bacillus stearothermophilus) was assayed for its ability to generate ATP from ADP using phosphoenolpyruvate (PEP) as a substrate. ATP generation was detected in a coupled reaction by luciferase-mediated luminescence, an ATP-dependent process. Pyruvate kinase substrates, PEP and ADP, were present in the assay at Km and […]-fold below Km respectively. The enzyme was assayed at an intermediate level of activity to screen for inhibitors and activators. In addition, ribose 5 phosphate, a positive modulator of pyruvate kinase, was included in the assay at AC10 in order to identify possible potentiators.
NCGC Assay Protocol Summary:
Three uL of substrate mix (final concentration, 50 mM imidazole pH 7.2, 50 mM KCl, 7 mM MgCl2, 2 mM PEP, 0.1 mM ADP, 0.7 nM ribose 5 phosphate, 0.01% Tween 20, 0.05% BSA) was dispensed into 1536 well plates. 23 nL of compound were delivered by a pin tool and 1 uL of enzyme mix (final concentration, 10 nM pyruvate kinase, 50 mM imidazole pH 7.2, 0.05% BSA) was added. After centrifugation at 1000 rpm for less than a minute, plates were incubated at room temperature for 2 hours. Three uL of detection and kinase stop mix (PKLight, Cambrex) was added, the plates centrifuged, and luminescence read by a ViewLux (Perkin Elmer) at 5 second exposure/plate. Data were normalized to the controls for AC100 stimulation (5 uM ribose 5 phosphate) and to AC100 inhibition (110 uM luteolin).
Regarding `CCOc1nc(-c2ccc(OC)cc2)ccc1-c1noc(-c2cc(OC)c(OC)c(OC)c2)n1`, the Potency was above 57 µM. The result for `CC(C)(C)NC(=O)C(c1ccco1)N(Cc1ccc2c(c1)OCO2)C(=O)Cn1nnc2ccccc21` (stereo not drawn) reads above 57 µM; that for `CC(C)(C)NC(=O)NC(=O)COC(=O)Cn1c(C(F)(F)F)nc2ccccc21`, above 57 µM. The result for `CC(C)OC(=O)C(C#N)c1nc2ccccc2nc1N1CCN(Cc2ccc3c(c2)OCO3)CC1` (stereo not drawn) reads above 25.6 µM.

As to `COc1ccccc1C(=O)Oc1ccc(N2C(=O)CCC2=O)cc1`, the Potency is above 57 µM. On to `O=c1oc2cc(O)ccc2cc1-c1ccc(F)cc1`, for which the Potency was above 57 µM. The result for `Fc1ccc2[nH]c3c(N4CCN(Cc5ccc6c(c5)OCO6)CC4)ncnc3c2c1` reads above 25.6 µM. Then `COc1ccc(-c2nc(-c3ccccc3)no2)c(OC)c1`, with 0.55 µM (active); and `Cc1ccc2c(C(=O)CN3CCCC3)c(C)[nH]c2c1`, with above 11.4 µM; and `O=C(Nc1ccc(Oc2ccccc2)cc1)c1ccco1`, with 51.8 µM. Then `COCCCNC(=O)CSc1nc2ccc(N3CCOCC3)cc2c(=O)n1CCc1ccccc1`, with above 57 µM; and `CN(C)c1nc(N)nc(CSc2nnnn2-c2cccc3ccccc23)n1`, with 1.57 µM (active); and `Cc1cc(C(=O)COC(=O)CCCN2C(=O)c3ccccc3C2=O)c(C)n1C`, with above 57 µM.

For `CCOC(=O)CSC1=C(C#N)C(c2ccco2)C(C(=O)OCc2ccccc2)=C(C)N1` (stereo not drawn), the Potency was above 57 µM. The result for `N#CC1=C(N)C(C#N)(C#N)[C@H](c2ccsc2)[C@H]2COCC=C12` reads above 57 µM; that for `Cc1ccc(-c2c3c(=O)n(C)c(=O)n(C)c3cn2-c2ccccc2O)cc1`, above 57 µM. Then `Fc1ccc2nc(N3CCCCC3)sc2c1`, with 41.1 µM; and `O=C(CN1CCN(C2CCCCC2)CC1)Nc1ccccc1N1CCCCC1`, with above 57 µM; and `Cc1nnc(NC2=NCCCCC2)o1`, with above 57 µM. Regarding `COc1ccc(N(Cc2cc3cc(OC)ccc3[nH]c2=O)S(C)(=O)=O)cc1`, the Potency was 7.73 µM (active).

In the case of `O=C(Oc1ccccc1)c1ccc2nccnc2c1`, the Potency is above 57 µM. Take `Cc1cc(=O)oc(C)c1C(=O)Nc1cnc2ccccc2c1`: the Potency is above 57 µM. Then `CC(C)(O)C#Cc1ccc(C(=O)N2CCC(C(N)=O)(N3CCCCC3)CC2)cc1`, with above 57 µM; and `N#Cc1nc(-c2ccc(OCc3ccccc3)cc2)oc1NCCCN1CCOCC1`, with 1.88 µM (active).

As to `COc1cc(OC)cc(C(=O)Nc2ccc(-c3nc4ccccc4o3)c(O)c2)c1`, the Potency is above 57 µM. Consider `Brc1cccc(-c2nnc3n2CCC3)c1`, for which the Potency is above 57 µM.

`CCCOc1ccc(CN(CCO)CCO)cc1C(=O)OC`: the Potency was above 57 µM.

On to `CC1CCCCN1CC(=O)NCc1ccc2c(c1)OCO2` (stereo not drawn), for which the Potency was above 57 µM. The result for `Cc1noc(C)c1C(=O)OCC(=O)/C=C1\N(C)c2ccccc2C1(C)C` reads above 57 µM; that for `O=C(NCc1cn2ccsc2n1)Nc1ccc(Cl)cc1`, above 57 µM; that for `CCN(Cc1cc2cc(C)ccc2[nH]c1=O)S(=O)(=O)c1ccccc1`, above 57 µM. Then `Cc1cc(N2CCCC2)n2nc(C)c(-c3ccccc3)c2n1`, with above 57 µM. On to `O=C(CN1C(=O)COc2ccccc21)NCCN1CCc2ccccc2C1`, for which the Potency is above 57 µM. The result for `CCn1c(=N)n(CC(=O)c2cccc(OC)c2)c2ccccc21` reads 38.1 µM. Then `COc1ccc2[nH]c(=O)c(-c3noc(-c4ccc(F)cc4)n3)cc2c1`, with above 57 µM; and `O=c1[nH]c(=O)n(Cc2ccco2)c2c1C(C(F)(F)F)(C(F)(F)F)N=C(c1ccco1)N2`, with above 25.6 µM. Then `Cc1cc(C(F)(F)F)c(C#N)c(SCC(=O)NC2CC2)n1`, with above 25.6 µM; and `Cc1nn(CC(=O)Nc2ccc3c(c2)nc(CN2CCCCC2)n3C)c(=O)c2ccccc12`, with above 57 µM; and `CCC(=O)N(Cc1cc2cc(OC)ccc2[nH]c1=O)c1ccccc1C`, with above 57 µM. `CCCC(=O)N1CCc2[nH]c3ccccc3c2C1`: the Potency was above 25.6 µM. The result for `COc1ccc(OC)c(N=Cc2c(O)[nH]c3ccccc23)c1` reads above 57 µM; that for `C=CCn1c(C)cc(C(=O)CN2C(=O)c3ccccc3C2=O)c1C`, 5.37 µM (active). Then `Cn1c(=O)n(CCc2ccccc2)c(=O)c2c1nc1n2CCCN1c1ccccc1`, with above 57 µM; and `CCn1c(SCC(=O)Nc2nc3ccc(OC)cc3s2)nnc1-c1ccoc1C`, with above 57 µM; and `Cc1ccc2nc(NCCCNC(=O)c3cnccn3)c(C#N)cc2c1`, with above 57 µM. The result for `C=CCn1c(=S)[nH]c2nc3c(cc2c1=O)COC(C)(C)C3` reads above 25.6 µM; that for `COc1ccc(-c2cc3ccc(OCc4nn[nH]n4)cc3oc2=O)cc1`, 5.08 µM (active); that for `COc1ccccc1NC(=O)C1=C(C)NC2=C(C(=O)CCC2)C1c1ccc(C)o1` (stereo not drawn), above 57 µM. Regarding `COc1cccc(N2CC(C(=O)Nc3c(C)cccc3C)CC2=O)c1` (stereo not drawn), the Potency is above 57 µM. For `Cc1ccc(Cc2nc(-c3cccc(C)c3)no2)cc1`, the Potency is above 57 µM. The result for `CCCCCCn1c(CN2CCCCC2)nc2c1c(=O)n(C)c(=O)n2C` reads above 57 µM. Turning to `O=C(NCc1ccco1)c1ccc(CS(=O)(=O)Cc2ccc(F)cc2)o1`, the Potency was above 57 µM.

Turning to `COc1ccccc1CNCc1cccs1`, the Potency is above 57 µM.

With `COC(=O)CCSc1nccn1Cc1ccccc1`, the Potency was above 57 µM.

On to `Cc1ccc2nc(-c3ccc(SCC(=O)Nc4cc(C)on4)nc3)[nH]c2c1`, for which the Potency was 2.74 µM (active).

Turning to `O=C(NCc1ccccn1)c1cc2ccccc2oc1=O`, the Potency is above 57 µM. Then `N#Cc1nc(COc2ccc(-c3ccccc3)cc2)oc1NCc1cccnc1`, with above 57 µM. Then `CCOC(=O)c1cc2c(n(-c3ccc(C)cc3)c1=O)CCCC2=O`, with above 57 µM. The result for `Cc1nn(Cc2ccccc2)c(Cl)c1C(=O)OC1CCOC1=O` (stereo not drawn) reads above 57 µM; that for `N#Cc1c2c(c(N3CCN(CCO)CC3)n3c1nc1ccccc13)CCCC2`, above 57 µM; that for `CCc1cc2c(=O)c(-c3ccon3)c(N)oc2cc1OC`, 4.26 µM (active). Take `Cn1nnnc1SCc1cc(=O)[nH]c2ccccc12`: the Potency was above 57 µM. The result for `O=C(c1ccccc1)N1CCN(C(=O)N2CCCCC2)CC1` reads above 57 µM.
